Keap1 Nrf2 FP – inhibitors of human Keap1-Nrf2 protein-protein interaction; Keap1 Kelch-Nrf2 peptide fluorescence polarization, 1536-well; inhibition, % at 9.4 µM; 340,000 compounds, 0.15% hits; AID 504523; in the data active = inhibition above about 12%;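 note: human Keap1 Kelch domain with fluorescein labeled Nrf2 9mer peptide probe; 0% = neutral control wells and 100% = peptide positive control; higher means more block of Keap1 binding to Nrf2 peptide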
Target sequence (Q14145 whole entry, looked up, the tested form may be a part): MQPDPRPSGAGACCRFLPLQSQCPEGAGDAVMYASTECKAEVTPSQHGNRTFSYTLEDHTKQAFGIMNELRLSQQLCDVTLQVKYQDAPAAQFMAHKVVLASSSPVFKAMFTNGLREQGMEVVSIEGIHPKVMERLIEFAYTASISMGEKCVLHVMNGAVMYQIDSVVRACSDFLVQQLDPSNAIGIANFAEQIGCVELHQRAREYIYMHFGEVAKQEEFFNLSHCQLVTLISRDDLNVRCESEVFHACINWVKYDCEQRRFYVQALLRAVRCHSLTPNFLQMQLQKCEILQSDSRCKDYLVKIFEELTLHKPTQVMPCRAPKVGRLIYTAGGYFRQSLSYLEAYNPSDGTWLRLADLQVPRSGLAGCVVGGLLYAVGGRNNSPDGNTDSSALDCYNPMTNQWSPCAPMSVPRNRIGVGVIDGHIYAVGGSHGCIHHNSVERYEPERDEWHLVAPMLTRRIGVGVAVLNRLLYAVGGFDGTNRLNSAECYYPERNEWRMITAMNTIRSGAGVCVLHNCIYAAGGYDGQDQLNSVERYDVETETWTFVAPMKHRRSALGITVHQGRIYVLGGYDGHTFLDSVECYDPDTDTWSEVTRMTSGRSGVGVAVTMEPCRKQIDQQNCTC
RTF Ca sens act – increases calcium sensitivity of human cardiac regulated thin filaments; P19429+P45379; activation, % at 7.2 µM; IANBD-labeled TnC RTF fluorescence at EC20 calcium; 0% EC20 calcium, 100% full calcium; 340,000 compounds, 0.24% hits;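 active = activation above the mean over all tested compounds plus 3 SD, cut at about 30% in these data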;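 note: rise in fluorescence read as greater calcium sensitivity of cardiac thin filaments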
RTF Ca sens inh – cardiac RTF calcium desensitization; P19429+P45379; IANBD-labeled cardiac RTF, Ca2+ fluorescence; inhibition, % at 7.15 µM; 340,000 compounds, 0.12% hits; AID 493244;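 active = inhibition above the mean inhibition of all tested compounds plus 3 SD, cut at about 17% in these data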;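 note: assay run at fixed EC70 calcium of 1.6 mM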
C-LANA FP – KSHV C-LANA DNA binding inhibition; MBP-C-LANA/FAM-LBS DNA binding, fluorescence polarization; inhibition, % at 9 µM; 340,000 compounds, 0.078% hits; AID 504423;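 active = highest replicate inhibition at or above 60% at 9 µM, even if other replicates fall short; inactive = all replicates below 60% inhibition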;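 note: 0% = neutral control wells and 100% = 4 µM acridine orange control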
LANA-H2B inh – blocks KSHV LANA binding to histone H2A/H2B. Q9QR71. cell-free LANA-H2A/H2B peptide, fluorescence polarization. inhibition, % (no concentration beside the values). 320,000 compounds, 0.6% hits. AID 2629; in the data active = inhibition mostly above about 10%, no sharp cut-off; inactive = mostly below about 6.7%
* = called active by the depositor; i = inactive; / = no result given; + = active, no number; ! = a repeat was not active. Only some compounds are listed: those with a hit (about 0.99% of all), similar ones and a draw of the others.

SMILES	Keap1 Nrf2 FP	RTF Ca sens act	RTF Ca sens inh	C-LANA FP	LANA-H2B inh
CC(C)(C)n1nnnc1C(c1cccc(C#N)c1)N1CCN2CCCC2C1 (stereo unspecified)	3.2	3.7	0.7	1.0	11.0
Cn1c(=O)[nH]c(=O)c2c1nc(Br)n2CCCO	2.4	-1.1	-0.1	0.2	4.4*
O=C(NCCCN1CCCC1)Nc1cccc2ccccc12	-2.1	4.1	-7.0	-2.2	14.4*
CC(C)(C)c1nnc(NS(=O)(=O)c2ccc(F)cc2)s1	-2.1	-4.1	4.2	0.1	/
CN(CC(=O)Nc1ccccc1Br)C(=O)c1ccc(COc2ccccc2)cc1	-3.3	4.5	-15.7	-1.6	-3.9
CCN(CC)c1ccc(NC(=O)CCc2nnc3ccc(N4CCCC4)nn23)c(C)c1	-1.1	6.1	-6.7	-1.5	28.8*
O=C1COc2ccc(C(=O)COC(=O)CNC(=O)c3ccccc3)cc2N1	-5.7	-3.3	1.3	0.4	7.5
Cc1oc(-c2cccs2)nc1CN1CCC(CO)(CCOc2ccccc2)CC1	-0.7	-0.9	-11.8	0.0	13.4*
O=C(Cn1c2ccccc2c(=O)c2ccccc21)N/N=C/c1ccc(N2CCCC2)c([N+](=O)[O-])c1	1.8	-2.4	-14.4	0.0	+
CC(=O)Oc1ccccc1-c1nc(C)nc(N(C)C(C)=O)n1	-3.7	12.1	-15.7	-1.2	43.9*
Cc1cc(NC(=O)CSc2nnc(Nc3ccccc3C)s2)no1	1.3	1.0	-3.7	-0.5	0.5
CCCCNC(=O)COC(=O)c1c2c(nc3ccccc13)/C(=C\c1cccs1)CC2	-3.7	36.6*	-10.5	2.6	/
O=C(COC(=O)CCN1C(=O)/C(=C\C=C\c2ccccc2)SC1=S)Nc1ccc(Br)cc1	0.7	-0.7	-5.8	0.1	-1.6
COc1cccc(Cl)c1NC(=O)N1CCN(c2cc(C)nc3ccccc23)CC1	-6.4	11.5	-15.0	2.7	-3.4
O=S(=O)(c1cnc[nH]1)N1CCN(c2ccc(F)cc2)CC1	-3.4	-0.5	-11.3	-1.4	110.8*
CCCNC(=O)c1cc(C)no1	1.6	-1.3	2.7	0.3	-1.0
Cc1ccc(NC(=O)Nc2ccc(F)cc2F)c(OC(F)F)c1	-0.7	-0.3	-11.7	0.2	102.5*
CC(=O)Nc1ccc(S(=O)(=O)N2CCC3(CC2)CC(=O)c2ccccc2O3)cc1	-0.1	-4.8	-6.7	0.1	0.8
CNCCCC12CCC(c3ccccc31)c1ccccc12	i	i	i	-0.3	9.6*!
CC1(c2ccccc2)CC(C)(C)N(C(N)=O)c2ccccc21 (stereo unspecified)	3.9	-3.2	5.1	2.3	22.1*
CCc1ccc(C(=O)Nc2cc(C)ccc2F)s1	-1.3	-3.9	-1.5	-1.9	-0.5
O=C(O)CCc1nnc(SCC(=O)Nc2ccc(Br)cc2)[nH]c1=O	-0.9	/	/	0.4	-4.3
COc1ccc(-c2nn(-c3ccccc3)cc2/C=C2/SC(=S)N(Cc3ccco3)C2=O)c(C)c1	-5.0	-4.4	-3.6	-0.1	-2.3
S=c1[nH]nc(-c2ccc(Cl)cc2)n1-c1ccc(Cl)cc1	-0.4	-0.9	-4.9	-0.4	0.7
O=C(COc1ccc(Br)cc1CO)Nc1ccc(S(=O)(=O)N2CCCCC2)cc1	4.1	-1.7	-0.6	2.9	+
SMILES	Keap1 Nrf2 FP	RTF Ca sens act	RTF Ca sens inh	C-LANA FP	LANA-H2B inh
Cc1sc(NC(=O)CN2CCCC2)nc1-c1ccc2c(c1)CCN2C(=O)c1ccc(F)cc1	1.0	5.0	-2.9	-1.2	0.2
Cc1ccc(NC(=O)C(c2ccccc2)N(C)C)cc1Cl (stereo unspecified)	0.9	0.6	10.7	0.6	12.0*
CCN1C/C(=C/c2sccc2C)c2nc3ccccc3c(C(=O)O)c2C1	-3.6	0.4	-2.5	4.2	1.9
C=CC[C@@H](CC(=O)NCCO)C(=O)N[C@H](COC(=O)[C@@H](CC=C)Cc1ccc(F)cc1)Cc1c[nH]c2ccccc12	-5.2	12.5	0.2	1.0	+
COc1ccc(OCC(=O)Nc2ccc(S(=O)(=O)N3CCOCC3)cc2)cc1	0.8	8.4	0.2	-2.9	27.8*
CCOC(=O)C1(Cc2cccc(F)c2)CCN(C(=O)Cc2cccnc2)CC1	2.1	-4.2	-0.6	-2.4	-3.5
COc1cccc(NC(=O)c2cc(-c3ccc(C)o3)nc3ccccc23)c1	-3.7	-2.6	-2.0	-1.5	-5.3

Compound activity deposited in PubChem BioAssay by several laboratories.
